# Source: PubChem (several laboratories)
# GC-B act: GC-B (human) receptor activation; P20594; HEK293-GC-B cells, CNP EC30, cGMP TR-FRET; 0% at EC30 CNP, 100% saturating CNP; activation, % at 10 µM; 370,000 compounds, 0.11% hits; AID 1920062;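 active = activation at 10 µM reaching about 35% in either raw or pattern-adjusted values, limit read from the data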
# TLR9-MyD88 block: inhibitors of human TLR9-MyD88 binding | Q9NR96+Q99836 | 340,000 compounds, 0.21% hits | inhibition, % at 4.98 µM | CHO BLA complementation TLR9-MyD88, CCF4 FRET ratio;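 active = inhibition above the mean over all tested compounds plus 3 SD, cut at about 21% in these data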
# NOD2 RIPK2 PPI: inhibitors of human NOD2-RIPK2 interaction | O43353 | CHO BLA complementation NOD2-RIPK2, CCF4 ratio | inhibition, % at 4.98 µM | 360,000 compounds, 0.38% hits | AID 624267; in the data active = inhibition above about 21%
# GC-A act: GC-A (human) enzyme activation; 370,000 compounds, 0.14% hits; activation, % at 10 µM; HEK293 GC-A cells, cGMP TR-FRET, EC30 ANP; 0% at EC30 ANP, 100% saturating ANP; P16066; in the data active = activation above about 40%
# Neddyl block: blocks human cullin neddylation; TR-FRET cullin neddylation, biochemical; P61081+Q13564; inhibition, % at 25 µM; 360,000 compounds, 0.58% hits; AID 651699; in the data active = inhibition above about 36%
# Target sequence (P61081 whole entry, looked up): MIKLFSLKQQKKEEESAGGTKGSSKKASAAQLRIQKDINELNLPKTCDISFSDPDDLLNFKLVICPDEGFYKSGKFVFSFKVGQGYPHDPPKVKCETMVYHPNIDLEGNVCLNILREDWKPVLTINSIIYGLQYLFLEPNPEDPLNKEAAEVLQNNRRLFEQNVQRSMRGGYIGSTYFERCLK
# Target sequence (Q13564 whole entry, looked up): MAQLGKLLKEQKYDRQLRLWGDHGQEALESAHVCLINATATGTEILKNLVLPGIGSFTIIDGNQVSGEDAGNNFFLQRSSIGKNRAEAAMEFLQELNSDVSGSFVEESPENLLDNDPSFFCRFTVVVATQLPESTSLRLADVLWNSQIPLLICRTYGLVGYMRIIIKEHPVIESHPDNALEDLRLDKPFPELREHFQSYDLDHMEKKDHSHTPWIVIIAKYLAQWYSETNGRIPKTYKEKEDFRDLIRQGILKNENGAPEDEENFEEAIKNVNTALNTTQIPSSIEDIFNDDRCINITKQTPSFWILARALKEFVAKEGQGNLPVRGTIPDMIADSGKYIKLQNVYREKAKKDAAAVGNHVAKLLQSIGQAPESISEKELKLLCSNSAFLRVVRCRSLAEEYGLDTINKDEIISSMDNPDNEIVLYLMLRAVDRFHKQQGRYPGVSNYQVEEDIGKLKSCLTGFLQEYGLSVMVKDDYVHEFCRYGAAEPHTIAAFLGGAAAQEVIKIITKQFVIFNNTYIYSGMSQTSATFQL
# TLR4 MyD88 comp: inhibitors of human TLR4-MyD88 binding; HeLa CL3-4 TLR4/MyD88 BLA complementation, FRET ratio; O00206+Q99836; inhibition, % at 8.4 µM; 200,000 compounds, 0.18% hits; in the data active = inhibition above about 25%
# NOD2-RIPK2 conf: confirmation of human NOD2-RIPK2 interaction inhibitors; shares compounds with NOD2 RIPK2 PPI; CHO cells, NOD2-RIPK2 BLA complementation, CCF4 FRET; inhibition, % at 4.98 µM; 1,200 compounds, 70% hits; AID 624370;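 active = mean inhibition across replicates above a set limit taken from the earlier primary screen, cut at about 21% in these data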
# BLA counter: hits BLA reporter in NOD2-RIPK2 inhibitor counterscreen; shares compounds with NOD2 RIPK2 PPI; CHO BLA reporter, CCF4 FRET ratio; inhibition, % at 4.98 µM; 1,200 compounds, 57% hits;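 active = mean inhibition above the low-control mean inhibition plus three low-control SD, cut at about 11% in these data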
# Numbers stand for hits; - = inactive; . = no result shown. Hits are enriched below; roughly 1.2% of the tested compounds scored in any of these assays.
SMILES,GC-B act,TLR9-MyD88 block,NOD2 RIPK2 PPI,GC-A act,Neddyl block,TLR4 MyD88 comp,NOD2-RIPK2 conf,BLA counter
CC1CCN(C(=O)CSc2nc(N)c3c4c(sc3n2)CN(C)CC4)CC1,.,-,-,.,-,-,.,.
COc1ccc(/C=C2/Sc3ccc(C(=O)NCCN4CCCCCC4)cc3NC2=O)cc1,-,-,24,-,-,.,-,-
CC(=O)Nc1ccc(NC(=O)c2ccc(NS(=O)(=O)c3cc(C(C)(C)C)ccc3C)cc2)cc1,-,-,39,-,.,-,-,-
Cn1c(SC2CCCC2)nnc1-c1ccco1,-,.,.,-,.,.,.,.
O=[N+]([O-])c1ccc(N=NNc2ccccc2)cc1,.,-,-,.,-,-,.,.
CCCCCCC(NC(=O)c1ccc(C)cc1)C(=O)O (configuration not stated),-,-,-,-,-,.,.,.
Cc1cc(NC(=O)COc2ccccc2C)ccc1NC(=O)c1ccco1,-,-,-,-,-,.,.,.
CC1=C(CO)C(=O)OC([C@@H](C)C2CC[C@H]3C4C[C@H]5O[C@]56[C@@H](O)C=CC(=O)[C@]6(C)C4CC[C@]23C)C1 (some centres not stated),-,-,47,-,-,.,63,-
COc1ccc(/C=N/NC(=O)CNC(=O)COc2ccccc2)cc1,-,-,-,-,-,-,.,.
CCc1ccc2c(c1)C1(NN=C(c3ccc(C)cc3)S1)C(=O)N2 (configuration not stated),-,-,25,-,-,-,-,-
O=C(NN=Cc1c(O)ccc2ccccc12)c1ccncc1,-,-,28,-,-,.,27,21
Cc1cc(NC(=O)CSc2nc3cc(C(=O)NCCCOC(C)C)ccc3c(=O)n2Cc2ccco2)no1,-,-,30,-,-,-,-,-
O=C(Nc1nnc([C@H]2C[C@H](O)[C@@H](CO)O2)s1)NC(c1ccccc1)c1ccccc1,-,.,-,-,-,.,.,.
O=C(Nc1nc(-c2ccc(F)cc2)cs1)C1CCN(C(=O)c2ccc(F)cc2)CC1,-,-,-,-,-,.,.,.
COc1ccc(CCn2c(N)c(C#N)c3nc4ccccc4nc32)cc1OC,-,-,-,-,-,-,.,.
O=P(CCCCCCCCCP(=O)(c1ccccc1)c1ccccc1)(c1ccccc1)c1ccccc1,-,-,22,-,-,-,-,-
O=C(NCc1ccccc1)C(c1ccccc1F)n1c(=O)c(-c2cc3ccccc3[nH]2)nc2ccccc21 (configuration not stated),-,.,53,-,.,.,48,70
CCN1C(=O)c2cccc3c(S(=O)(=O)NCc4cccnc4)ccc1c23,-,-,-,-,.,-,.,.
OCCCc1nc2ccccc2n1CCc1ccccc1,-,-,-,-,-,-,.,.
COc1ccc(-c2cc(C(F)(F)F)nc(S(C)(=O)=O)n2)cc1,-,-,33,46,-,-,42,-
O=C(NC1CCCCC1)C(c1ccncc1)n1c(=O)c(-c2cc3ccccc3[nH]2)nc2ccccc21 (configuration not stated),-,.,53,-,.,.,48,68
COc1ccc2nc3sc(C(=O)N4CCN(C)CC4)cc3cc2c1,-,-,-,-,-,-,.,.
NC(CCc1ccccc1)c1csc(Nc2nncc3ccccc23)n1 (configuration not stated),-,.,24,-,-,.,-,-
C#CCN(C[C@@H]1[C@@H](OC(=O)NCc2ccccc2F)[C@@H](OC(=O)NCc2ccccc2F)Cn2c(=O)ccc(=O)n21)S(=O)(=O)c1ccc(C)cc1,-,-,23,-,-,.,21,-
CCOc1cc(CCNC(=O)c2cc3ccsc3n2C)ccc1OC,-,.,.,-,.,.,.,.
SMILES,GC-B act,TLR9-MyD88 block,NOD2 RIPK2 PPI,GC-A act,Neddyl block,TLR4 MyD88 comp,NOD2-RIPK2 conf,BLA counter
N#C/C(=C\c1cn(CCOc2ccccc2F)c2ccccc12)C(=O)NCc1cccs1,-,-,-,-,-,-,.,.
O=C(O)c1cc(Cl)ccc1-c1ccc(/C=C/c2cc(C(F)(F)F)[nH]c(=O)n2)o1,-,-,23,-,-,-,33,42
Cc1cccc(NS(=O)(=O)c2ccc(-c3cnc(C4CC4)o3)cc2)c1C,-,-,26,-,-,.,-,-
Cc1ccc(C(=O)/C=C/c2cn(CN3CCN(C)CC3)c3ccccc23)cc1,-,-,24,-,-,-,26,38
Cc1ccc(-c2cc(-c3n[nH]c(=S)o3)c3ccccc3n2)cc1,-,-,22,-,49,-,-,-
COC(=O)C12OCC34C(CC5C(C)=C(O)C(=O)CC5(C)C3C(O)C1O)OC(=O)C(OC(=O)C=C(C)C)C24 (configuration not stated),-,-,28,-,-,.,25,-
O=C(CN1c2cccc3cccc(c23)S1(=O)=O)N1CCN(c2ccc(F)cc2)CC1,-,-,-,-,-,.,.,.
Cc1noc(C)c1CCC(=O)Nc1cc(Cl)ccc1C(=O)O,-,-,-,-,-,.,.,.
COc1ccc(S(=O)(=O)N(C)C[C@@H]2Oc3c(NS(=O)(=O)c4cn(C)cn4)cccc3C(=O)N([C@@H](C)CO)C[C@@H]2C)cc1,-,-,-,-,-,.,.,.
CCc1c(-c2cccc(Br)c2)ncn1CCc1ccccc1OC,-,.,.,-,.,.,.,.
Cc1ccc(S(=O)(=O)c2cc3c(=O)n4ccccc4nc3n(C)c2=N)cc1C,-,-,-,-,.,.,.,.
O=C(O)c1cc(-c2ccc(-c3ccc(F)cc3)o2)nc2ccccc12,-,-,-,-,-,.,.,.
O=C(NCc1ccccc1)C(c1ccncc1)n1c(=O)c(-c2cc3ccccc3[nH]2)nc2ccccc21 (configuration not stated),-,.,54,-,.,.,51,67
O=C(CC(=O)N/N=C\c1ccccc1)NCCc1ccccc1,-,-,22,-,-,.,-,-
Cc1ccc2c(c1)=N/C(=N\c1[nH]c(O)c3ccccc13)N=2,-,-,29,-,-,.,51,48
Cc1cc(NC(=O)CCCS(=O)(=O)c2nc(-c3cccs3)cc(C(F)(F)F)n2)no1,-,-,68,-,-,-,43,15
Cc1cc(N2CCOCC2)nc2ccccc12,-,-,-,-,-,-,.,.
